# Screens (PubChem BioAssay)
# PAFAH1B2 inh – blocks human PAF acetylhydrolase 1b catalytic subunit 2; P68402; recombinant PAFAH1B2, FP-rhodamine activity probe, fluorescence polarization; inhibition, % at 3.39 µM; 1.2% of 340,000 active; AID 492953;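 active = inhibition above the mean of all tested compounds plus 3 SD, cut at about 24% in these data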;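 note: 0% = enzyme with DMSO and 100% = wells lacking PAFAH1B2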
# Target sequence (P68402 whole entry, looked up): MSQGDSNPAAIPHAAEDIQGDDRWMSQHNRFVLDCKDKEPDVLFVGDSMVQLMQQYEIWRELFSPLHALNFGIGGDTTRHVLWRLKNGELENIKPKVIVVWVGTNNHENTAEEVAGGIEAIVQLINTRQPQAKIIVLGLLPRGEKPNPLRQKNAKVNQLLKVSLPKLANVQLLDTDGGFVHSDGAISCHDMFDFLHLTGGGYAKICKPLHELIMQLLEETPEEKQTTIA
# Fam108B inh – blocks mouse Fam108B hydrolase in RBBP9 counter-screen | recombinant Fam108B, FP-Rh probe fluorescence polarization | inhibition, % at 9.51 µM | 0.33% of 300,000 active;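 active = inhibition above the screen mean inhibition plus 3 SD, computed separately per campaign, cut at about 18% in these data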;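 note: inhibitors lower polarization as less probe binds the enzyme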
# pPAFAH FP inh – inhibitors of human plasma PAF acetylhydrolase (pPAFAH). Q13093. recombinant pPAFAH, FP-rhodamine probe fluorescence polarization. inhibition, % at 3.39 µM. 1.5% of 330,000 active. AID 463082;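 active = inhibition above the mean inhibition across the screen plus 3 SD, cut at about 25% in these data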;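 note: inhibitors block binding of the rhodamine activity-based probe so polarization drops; 0% = enzyme with DMSO and 100% = wells lacking pPAFAH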
# PAFAH2 inh – PAFAH2 (human) inhibition; inhibition, % at 3.39 µM; recombinant PAFAH2, FP-rhodamine activity probe, fluorescence polarization; 0.99% of 340,000 active; AID 492956; Q99487;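 active = inhibition above the mean over all tested compounds plus 3 SD, cut at about 30% in these data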;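 note: inhibitors block probe labeling of enzyme so polarization drops; 0% = enzyme with DMSO and 100% = wells lacking PAFAH2 protein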
# PAFAH1B3 FP inh – inhibitors of human PAFAH1B3 | recombinant PAFAH1B3, FP-rhodamine probe, fluorescence polarization | Q15102 | inhibition, % at 3.39 µM | 0.28% of 340,000 active;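 active = inhibition above the screen-wide average of all tested compounds plus 3 SD, cut at about 25% in these data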;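 note: 0% = enzyme with DMSO only and 100% = wells lacking PAFAH1B3 protein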
# PME-1 primary – blocks human protein phosphatase methylesterase 1; 0.53% of 320,000 active; recombinant PME-1, FP-Rh probe fluorescence polarization; inhibition, % at 5.9 µM;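 active = inhibition above the campaign mean of all compounds plus 3 SD, cut at about 26% in these data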;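 note: competitive labeling of PME-1 active site by serine hydrolase directed probe; 0% = PME-1 with DMSO and 100% = wells lacking PME-1 enzyme; inhibitors block probe labeling so polarization falls and inhibition rises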
# Target sequence (Q9Y570 whole entry, looked up): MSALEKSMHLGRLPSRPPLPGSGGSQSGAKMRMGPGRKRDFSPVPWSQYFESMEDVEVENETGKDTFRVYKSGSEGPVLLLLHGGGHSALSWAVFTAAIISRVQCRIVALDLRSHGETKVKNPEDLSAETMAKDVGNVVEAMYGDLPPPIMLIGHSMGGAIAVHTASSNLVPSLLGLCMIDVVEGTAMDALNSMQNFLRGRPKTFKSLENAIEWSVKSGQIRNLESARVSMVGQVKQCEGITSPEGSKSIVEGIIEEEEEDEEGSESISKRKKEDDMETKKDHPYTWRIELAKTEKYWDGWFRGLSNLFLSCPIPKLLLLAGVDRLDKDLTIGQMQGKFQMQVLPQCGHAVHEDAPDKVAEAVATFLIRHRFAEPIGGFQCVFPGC
# * = called active by the depositor; x = no result given. Shown are actives, neighbours in structure and some others; about 2.8% of the full set was active somewhere.
SMILES,PAFAH1B2 inh,Fam108B inh,pPAFAH FP inh,PAFAH2 inh,PAFAH1B3 FP inh,PME-1 primary
Cn1cccc1CC(=O)NNC(=S)Nc1ccc(Cl)cc1Cl,9,-2,26*,-7,4,1
Cc1cc(C(C)(C)C)cc(S(=O)(=O)Nc2ccc(O)c(C(=O)O)c2)c1C,47*,-4,4,-4,-3,-6
c1ccc(C(c2ccccc2)c2ccn[nH]2)cc1,27*,0,2,3,2,3
CC(C)C(=O)NC(c1ccccc1)c1cc([N+](=O)[O-])c2cccnc2c1O (centres undefined),0,8,34*,9,-4,4
CC(=O)OCC1=C(C(=O)O)N2C(=O)C(NC(=O)c3ccc(COc4ccc(Cl)cc4)o3)C2SC1 (centres undefined),25*,-1,26*,7,2,-10
COC(=O)CNC(c1ccccc1)c1cc(Br)ccc1NC(=O)CNC(=O)OCc1ccccc1 (centres undefined),9,0,29*,10,6,1
O=C(CCC(=O)NNC(=O)COc1ccc(Br)cc1Br)NCc1ccccc1,x,-5,27*,x,x,-2
CCC(C(=O)OCn1nnc2ccccc2c1=O)c1ccccc1 (centres undefined),8,2,4,-3,11,-1
Cc1ccc(CNC(=O)Nc2ccc(Cl)cc2)cc1,65*,-2,1,-1,0,2
Cc1ccc(S(=O)(=O)N2CCC(=O)N(C(COCc3ccc(Cl)cc3)Cc3ccccc3)CC2)cc1 (centres undefined),25*,-1,9,7,9,2
Nc1ccc2nc(-c3ccccc3)c(-c3ccccc3)nc2c1,14,5,27*,9,9,5
COC(=O)C1CC2=C(CCCC2=O)N(Cc2ccccc2)C1=O (centres undefined),3,x,x,10,5,x
C/C(=N\Nc1ccc(F)cc1F)c1cccs1,x,4,4,x,x,9
CCN(c1ccc(OCC(=O)OCC(=O)Nc2ccc(F)c(F)c2F)cc1)S(=O)(=O)c1ccccc1,40*,6,2,4,5,7
CCCCN1CC(=O)N2[C@@H]3c4cc(OC)ccc4OC[C@@H]3[C@H](C(=O)OCC)[C@]2(C)C1=O,3,x,x,-4,4,x
Cc1cc(N)ccc1N1CCCC1,8,13,26*,16,9,33*
Cc1cc(NC(=O)/C(C#N)=C\c2ccc(-c3ccc(SC(F)F)cc3)o2)n(-c2ccccc2)n1,3,x,x,-2,2,x
COc1cccc(/C=N/Nc2snc(SC)c2C#N)c1O,15,13,29*,33*,14,24
COc1ccc(NC(=O)COC(=O)CC2CC3CCC2C3)c([N+](=O)[O-])c1 (centres undefined),7,3,33*,54*,3,8
CC(=O)Nc1ccc(S(=O)(=O)NC(C)C(=O)NCC(c2ccco2)N(C)C)cc1 (centres undefined),2,x,x,1,6,x
Cc1ccc(S(=O)(=O)NCC(=O)N(CC(=O)NCC2CCCO2)Cc2ccccc2Cl)cc1 (centres undefined),8,3,2,-11,6,2
COC/C=C/C1=CC2=CC(=O)C(C)(OC(=O)C3CCCC3)C(=O)C2=CO1 (centres undefined),-5,2,24,16,6,2
CC(/C=C/c1ccc2c(c1)OCO2)=N/NC(=O)c1ccc(C)nc1,2,0,2,-11,8,-1
CCCCN(CC)C(=O)Cc1c(C(=O)O)[nH]c2ccc(Cl)cc12,50*,-4,-3,1,-1,-4
COc1ccc(CCNc2oc(COc3ccc(Br)cc3)nc2C#N)cc1OC,28*,-5,1,-1,13,1
SMILES,PAFAH1B2 inh,Fam108B inh,pPAFAH FP inh,PAFAH2 inh,PAFAH1B3 FP inh,PME-1 primary
CCC(C)NC(=O)C1CCC(CNS(=O)(=O)c2cccc3nsnc23)CC1 (centres undefined),2,0,-3,-42,8,-8
O=C(O)c1cccc(Cn2c(Cl)c(/C=N/NC(=O)c3ccccc3)sc2=O)c1,4,0,8,0,3,2
O=C(NCc1cccs1)c1ccc(S(=O)(=O)N2CCCCC2)cc1,4,0,3,-5,5,4
S=C(Nc1ccc(Oc2ccccc2)cc1)N1CCOCC1,93*,-4,7,127*,115*,-3
CCc1noc(C)c1C(=O)Nc1ccc(Cl)c(S(=O)(=O)N2CCCCC2)c1,5,0,2,3,2,1
Oc1ccc(C[C@H]2CNC(=S)N2CC2CCCN2C[C@H](Cc2ccccc2)N2C[C@H](Cc3ccc(O)cc3)N(CC3CCCCCC3)C2=S)cc1 (some centres undefined),0,x,x,-16,-5,x
CCOC(=O)Cc1csc(NC(=O)CSc2nc(-c3ccccc3)c(C#N)c(=O)[nH]2)n1,65*,6,-3,0,14,-1
C/C(Nc1ccc(Cl)cc1)=C1/CCOC1=O,3,x,x,4,4,x
COc1ccc(/C=N/NC(=O)c2cc(C)n(-c3ccccc3)c2C)cc1OC,6,4,15,1,14,-4
CCN(CC)c1ccc(NC(=O)COC(=O)c2ccc3ccccc3n2)cc1,-5,2,26*,-4,7,6
O=[N+]([O-])c1ccc2nc(NN=Cc3ccc(O)cc3)sc2c1,2,x,x,-13,7,x
CC[C@H](C)Cc1cn([C@@H](CCCN=C(N)N)C(=O)NCCCCCCCCCCC(=O)N2CCNCC2)nn1,-1,-3,-2,7,10,3
CN(CC(=O)Nc1ccc(N2CCOCC2)cc1)C(=O)c1cccc(Cl)c1Cl,6,0,-4,0,9,-4
CC1CCCC(C)N1C(=O)COC(=O)/C=C/c1ccc(Br)o1 (centres undefined),8,x,14,13,4,x
CCOC(=O)Cc1ccc(NCc2ccc(Cl)cc2)cc1,24*,-2,3,0,10,0
N#C/C(=C\c1ccc(N2CCOCC2)o1)C(=O)NC1CCCCC1,24*,3,-2,2,3,-6
CN1CCN(S(=O)(=O)c2ccc(-c3ccc(Cl)cc3)cc2)CC1,2,2,-1,-3,-2,-4
O=C(NCC1COCCO1)c1cc(COc2c(F)cccc2F)on1 (centres undefined),-2,-3,25*,0,3,3
Cc1ccc(C(=O)OCC(=O)Nc2ccccc2C(F)(F)F)cc1S(=O)(=O)N1CCCCC1,6,x,x,14,9,x
O=C1CC(=O)N(Cc2cccs2)C(=O)N1,10,-1,2,-4,4,-4
O=C(C[C@H]1C/C=C\CC[C@H](Cc2ccc(F)cc2)C(=O)OC[C@H]2CCCN2C1=O)N[C@@H](CO)Cc1ccccc1,7,x,27*,23,-2,x
Cc1ccc(NS(=O)(=O)c2cccc(C(=O)NCCCN3CCOCC3)c2)cc1,1,0,34*,10,-1,5
